Assay results published in PubChem BioAssay (NCATS).
Inconclusive results are not listed. Calls of active or inactive are those of the source. The call rests on the fitted dose curve; in most records, active means well fitted inhibition curve with a large enough effect; inconclusive means small, poorly fitted or top-dose-only effect; inactive means flat fitted curve, though single readings scatter.

Experiment: qHTS for Inhibitors of Plasmodium falciparum (DD2) proliferation (AID 504314)
Details: P. falciparum Dd2 in erythrocytes, SYBR Green growth, 72 h; series mostly up to 6.11 µM; activity, negative = inhibition: at the top concentration
Excerpt: Plasmodium falciparum is a virulent malarial parasite that kills 1-2 million people worldwide each year. Malaria not only inflicts tremendous suffering and morbidity on the human population, but has dramatically influenced the course of civilization with profound sociological and economic implications (Shah, S. 2010). Transmitted by mosquitoes, the sporozoite form of the parasite enters the blood stream to infect hepatocytes, where they become merozoites that infect red blood cells (erythrocytes). Within erythrocytes, merozoites begin a […] cycle of growth and division, after which the parasite is released to infect new red blood cells. Gametocytes, which form within erythrocytes as well, circulate in the bloodstream and are ingested by the mosquito, thereby completing the life cycle (see CDC website). To profile malarial lines for differential chemical responses and to identify inhibitors of malarial growth, an assay that measures P. falciparum growth and replication within erythrocytes was employed. This assay uses a DNA binding fluorescent dye (SYBR Green) to detect parasite DNA following cell lysis. Because mature erythrocytes lack DNA, only Plasmodium-derived DNA is detected. The P. falciparum line cp250, derived from a malarial isolate from Cambodia, (Mu, J., et al. 2010) was added to the panel of lines, Dd2, HB3, 7G8 and GB4 in this study.
Laboratory of Assay Development and Screening Technology [ADST] and NIH Chemical Genomics Center [NCGC]
Boston University, Chemistry Department, Center for Chemical Methodology and Library Development [CMLD-BU]
NIH National Institute of Allergy and Infectious Diseases [NIAID]
ADST Assay Protocol Summary:
The 1536-well SYBR Green viability assay was based on the method of Bennett et al (2004) and described previously in 1536-well format (Yuan J., et al. 2009). For screening 3 ul culture medium was dispensed into 1536 well black clear bottom plates (Aurora Biotechnologies) using a Multidrop Combi (Thermo Fisher Scientific Inc.), 23 nL compounds in DMSO were added by a pin transfer (Cleveland, P.H. and Koutz, P.J, 2005) using a pin tool-based delivery system (Kalypsys), and 5 ul of erythrocytes infected with P. falciparum one of five lines (cp250, Dd2, HB3, 7G8 or GB4, 0.3% parasitemia, 2.5% hematocrit final concentration) were added. The plates were incubated at 37C in a humidified incubator in 5% CO2 for 72 h, and 2 ul lysis buffer (20 mM Tris HCl, 10 mM EDTA, 0.16% saponin, 1.6% triton X, 10X SYBR Green I (supplied as 10,000X final concentration by Invitrogen) was added to each well. The plates were mixed for 25 sec with gentle shaking and incubated overnight at room temperature in the dark. The following morning, fluorescence intensity at 485(14) nm excitation and 535(25) nm emission wavelengths was measured on an EnVision (Perkin Elmer) plate reader. Plate reads were normalized relative to the control inhibitor (0.29 uM artemisinin) and vehicle (DMSO) wells present on each plate and then corrected by an algorithm using vehicle-only control plates at the beginning and end of the compound plate stack.
Shah, S. (2010). The Fever: how malaria has ruled humankind for 500,000 years. New York, Sarah Crichton Books.
CDC web site, http://www.cdc.gov/malaria/about/biology/index.html
Mu, J., Myers, R.A., Jiang, H., Liu, S., Ricklefs, S., Waisberg, M., Chotivanich, K., Wilairatana, P., Krudsood, S., White, N.J., et Plasmodium falciparum genome-wide scans for positive selection, recombination hot spots and resistance to antimalarial drugs Nature Genetics 2010, 42, pp 268-271
Bennett TN, Paguio, M., Gligorijevic, B., Seudieu, C., Kosar, A. D., Davidson, E., and Roepe, P. D. Novel, rapid, and inexpensive cell-based quantification of antimalarial drug efficacy Antimicrobial Agents Chemother. 2004, 48(5): pp 1807-10
Yuan J, Johnson RL, Huang RL, Wichterman J, Jiang HY, Hayton K, Fidock DA, Wellems TE, Inglese J, Austin CP, Su XZ. […]

activity, negative = inhibition, inactive:
CCCCCCCC1=CC2=CC(=O)C(C)(O)C(=O)C2=CN1CCCC (stereo not given) 0.249%
COC(=O)C1=C(C(=O)OC)[C@@H]2Nc3ccccc3[C@@]23C[C@@H](C(=O)OC)N(C(=O)N2CCNC2=O)C3=N1 -11.1%
COC(=O)C(C(C)=O)C(=O)C(Cc1ccccc1)NC(=O)OCc1ccccc1 (stereo not given) -2.23%
C=CCOC(=O)N[C@@H](c1cccs1)C(C(C)=O)C(C)=O -6.33%
CC(C)=CCCC(C)=CCON=C1C[C@@H](O)[C@@H](O)[C@@H]2[C@H]3C(=O)N(c4ccc(F)cc4F)C(=O)[C@@H]3CC[C@H]12 -8.2%
CC(C)=CCCC(C)=CCON=C1C[C@@H](O)[C@@H](O)[C@@H]2[C@H]3C(=O)N(Cc4ccc5c(c4)OCO5)C(=O)[C@@H]3CC[C@@H]12 -12.7%
O=C1C=C(c2ccccc2)CCC1 2.17%
COc1cccc([C@@H]2Oc3ccc(Br)cc3C[C@@H]2OC(=O)N[S+](=O)([O-])c2ccc(C)cc2)c1 -2.63%
COc1ccc([C@]23Cc4c(ccc5ccccc45)[C@H](O2)c2c(cc(-c4ccccc4)oc2=O)O3)cc1 -9.68%
COc1cccc([C@@H]2[C@@H](C)CC[C@@H]3C(=O)NC[C@H](O)CN32)c1 -4.85%
COc1ccc(COC(=O)NN=C2C[C@@H](O)[C@@H](O)[C@@H]3[C@H]4C(=O)N(C5CCCCC5)C(=O)[C@@H]4CC[C@H]23)cc1 -9.29%
COC(=O)C(Cc1cc(Br)c(OC)c(Br)c1O)=NO -8.84%
CCCCc1cc2c(cn1)=C(OC(=O)c1cnc3ccccc3n1)C(C)(OC(=O)CC)C(=O)C=2 (stereo not given) 2.28% [at 1.12 µM]
O=C1OCCC=C1C(O)CCc1ccccc1 (stereo not given) 4.49%
CC(C)(C)Nc1oc(-c2ccccc2)nc1-c1ccc(C(F)(F)F)cc1 -4.97%
CC(=O)C1=C(C)N(CCC=Cc2ccccc2)C(=O)NC1c1ccccc1 (stereo not given) -4.68%
C[C@@H]1CC[C@H]2C(=O)N(Cc3cccc([N+](=O)[O-])c3)C[C@H](O)CN2[C@@H]1c1cccc(Br)c1 -10.9%
COc1ccc(C(=O)Oc2cc(OC)cc(OC)c2C(C)=O)cc1 0.639%
CCCCCCCC#Cc1ccccc1C=NS(=O)c1ccc(C)cc1 (stereo not given) -3.9%
CCN1C(=NCc2ccc(OC)cc2)NC(c2cccc(F)c2)C(C(=O)OC)=C1C (stereo not given) -12.6%
C=CCC(Nc1ccc(OC)cc1)(C(=O)OCC)c1ccccc1 (stereo not given) 0.235%
C=C(C)C(O)C=CC=Cc1ccccc1 (stereo not given) -5.68%
COc1cc(C(CC2=C(c3ccccc3)Cc3ccccc32)NC(=O)C(F)(F)F)cc(OC)c1OC (stereo not given) -12.1%
C=CCN1c2ccccc2[C@]23C[C@@H](C(=O)OC)N(C(=O)Nc4ccc(C(F)(F)F)cc4)C2=NC(C(=O)OC)=C(C(=O)OC)[C@H]13 -8.37%
C=CCN1c2ccccc2[C@]23CCC(=O)N(CCc4ccccn4)C2=NC(C(=O)OC)=C(C(=O)OC)[C@H]13 -4.12%
COC(=O)[C@@H]1C[C@@]23C(=NN=C(SC)C2Nc2ccccc23)N1C(C)=O (stereo not given in full) -1.61%
COc1ccc2c(c1)O[C@H](c1ccc3c(c1)OCO3)[C@@H](OC(=O)Nc1ccc(C)c(Br)c1)C2=O -3.47%
C#CC1(O)C2C=C(OC)C(=O)C1C(c1ccccc1)C2C (stereo not given) -9.71%
CCO[C@H](c1cc(OC)cc([N+](=O)[O-])c1OC)[C@H](C)[C@@H](OC)[C@H](C)C=CCC(=O)OC -8.16%
C[C@@H]1C=CCCO[C@]12C(=O)N(Cc1ccc(F)cc1)c1cccc(Br)c12 -14.3%
CC1=C[C@@H](C)OC2(C1)C(=O)N(Cc1ccc(Br)cc1)c1cccc(Br)c12 (stereo not given in full) -9.18%
O=P1(O)Oc2c(c(-c3ccccc3)cc3ccc4ccccc4c23)-c2c(-c3ccccc3)cc3ccc4ccccc4c3c2O1 -5.24%
C[C@H]1[C@@H]2O[C@H]2CCO[C@H]1c1cccc(Br)c1 -3.82%
CC(C)(C)Nc1oc(-c2ccccc2)nc1-c1ccccc1F -2.06%

Potency, inactive:
CC(=O)[C@@H]1[C@@H](C)N(Cc2ccccc2)C(=O)N[C@H]1c1ccccc1
CCN1C(=NCc2cc(OC)c(OC)c(OC)c2)N[C@@H](c2ccccc2)[C@H](C(=O)OC)[C@H]1C
CC(C)OC(=O)CC(NC(=O)OC(C)(C)C)c1ccccc1 (stereo not given)
COc1cc2c(cc1OC)[C@@H]1O[C@](c3ccsc3)(C2)OC2=C1C(=O)OC1(CCCCC1)C2
COC(=O)CCCC1=CC2=C(c3ccccc3)C(=O)C(C)(OC(=O)C3CCCC3)C(=O)C2=CN1CCN1CCOCC1 (stereo not given)
CCCCc1nc2c(c3c1C[C@H](C)OC3)CN(S(=O)(=O)CCCC)CC2
